High-throughput results (PubChem)
hNpr1 antagonist: blocks ANP-stimulated signaling of human Npr1 receptor; HEK293 hNpr1 GloSensor cGMP, ANP-stimulated luminescence; Potency, µM (series often up to 46.3 µM), for the others: top-dose activity change, negative = inhibition, hits mostly inhibitors; P16066; hit rate 1.6% among 76,000; calls by dose curve; further: nearly all actives have a fitted effect of over 60% in size
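Compound pre-incubated 30 min at room temperature on GloSensor-loaded HEK293 cells stably carrying hNpr1 and the pGS-40F cGMP biosensor. Stimulation uses hNppA at 0.1 nM final; luminescence is taken at baseline and 20 min post-agonist.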
GPT2 inhibitor: inhibitors of human GPT2 alanine aminotransferase. Recombinant GPT2, coupled pyruvate oxidase/HRP Amplex Red fluorescence. hit rate 0.25% among 100,000. Potency, µM (doses to about 57.7 µM), without a hit: at the highest dose activity change, negative = inhibition, usual class: inhibitors. Q8TD30; further: nearly all actives have a fitted effect of over 60% in size
Target sequence (Q8TD30 whole entry, looked up): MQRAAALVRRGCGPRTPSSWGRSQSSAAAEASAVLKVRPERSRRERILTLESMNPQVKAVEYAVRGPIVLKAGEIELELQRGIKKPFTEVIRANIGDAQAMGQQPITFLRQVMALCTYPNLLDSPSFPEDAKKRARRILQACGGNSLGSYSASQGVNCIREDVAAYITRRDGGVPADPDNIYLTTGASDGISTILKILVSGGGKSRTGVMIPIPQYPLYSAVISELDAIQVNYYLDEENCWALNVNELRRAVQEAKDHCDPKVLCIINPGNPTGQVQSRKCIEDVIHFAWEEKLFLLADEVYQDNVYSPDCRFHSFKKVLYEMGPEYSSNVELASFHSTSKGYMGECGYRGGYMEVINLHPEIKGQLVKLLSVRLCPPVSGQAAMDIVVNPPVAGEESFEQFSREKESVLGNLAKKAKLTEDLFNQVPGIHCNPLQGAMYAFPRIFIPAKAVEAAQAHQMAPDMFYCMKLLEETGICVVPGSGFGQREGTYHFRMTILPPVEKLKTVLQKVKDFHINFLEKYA
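Fluorescence of coupled pyruvate oxidase/HRP/Amplex Red system (50uM Amplex, 30 min, dark) reports pyruvate formed by GPT2. Enzyme reaction: 10ng/uL GPT2, 2mM L-alanine, 250uM a-KG, 30 min room temperature, pH 7.5; 50uM AOA control.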
3T3 cytotox: cytotoxic compounds in NIH 3T3 cells | NIH 3T3 viability, CellTiter-Glo ATP luminescence, 48-72 h | Potency, µM (top dose mostly 96.7 µM), without a hit: top-dose activity change, negative = cytotoxicity, usual class: inhibitors | hit rate 4.3% among 94,000; further: nearly all actives have a fitted effect of over 55% in size
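Viability of NIH 3T3 cells after 48 or 72 hr compound treatment at 37 °C was assessed by CellTiter-Glo, with luminescence imaged following a 10 min room-temperature step.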
HEK cytotox: cytotoxic compounds in HEK 293 cells | Potency, µM (titrated, usually from 115 µM), without a hit: at the top dose activity change, negative = cytotoxicity, most hits filed as inhibitors | hit rate 6.6% among 94,000 | HEK 293 viability, ATP luminescence (CellTiter-Glo), 48-72 h; further: nearly all actives have a fitted effect of over 60% in size
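Viability of HEK 293 cells, plated at 250 cells/well, was judged by cellular ATP after compound treatment for 48 or 72 hr. Luminescence was imaged 10 min after CellTiter-Glo addition at room temperature.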
FLuc inh: Photinus pyralis luciferase inhibition. Potency, µM (highest dose often 115 µM), actives largely listed as inhibitors. purified P. pyralis luciferase, luminescence, biochemical. AID 1347043. hit rate 2.5% among 76,000. P08659; further: nearly all actives have a fitted effect of over 65% in size
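Purified P. pyralis luciferase (10nM final) in 50mM Tris acetate pH 7.5, 10mM Mg acetate, 0.01% Tween-20, 0.05% BSA with 10uM D-luciferin and 10uM ATP. Compounds titrated qHTS. Luminescence imaged on CCD.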
Starred values were filed as active, the others as inactive; ! = repeats disagree; [ ] = dose if it differs, or a comment. This is a sample that favours compounds with a hit; in the whole collection about 10% have one here. Unless noted, the call rests on the fitted dose curve; in most records, active means well fitted curve in the direction sought with a large enough effect; inconclusive means small, poorly fitted or top-dose-only effect, or another doubt; inactive means no such curve, though single readings can be large; an effect the other way counts as inactive or inconclusive. On the % scale 0 is the no-effect control and ±100 the full control effect; potency means the concentration at half of the fitted maximal effect.

O=c1[nH]c(C2CCN(Cc3ccc(Cl)cc3)CC2)nc2ccc(F)cc12 was read as hNpr1 antagonist -19%, GPT2 inhibitor 4%, 3T3 cytotox -13%, HEK cytotox -3% and FLuc inh inactive.
`O=C(NCc1ccnc2[nH]ccc12)c1ccccc1Cl` gave hNpr1 antagonist 5%[70.6 µM], GPT2 inhibitor 4%[88.5 µM], 3T3 cytotox -9%[138 µM], HEK cytotox -14%[172 µM] and FLuc inh inactive.
For CC(C)(C)CC(=O)N1CCN2C(=O)c3cc(-c4ccc(Cl)cc4)ccc3NC(=O)[C@H]2C1 the results were hNpr1 antagonist -14%, GPT2 inhibitor -24%, 3T3 cytotox inconclusive, HEK cytotox 40µM* and FLuc inh inactive.
`COCc1cc(C[C@@H]2CC[C@H](O)[C@@H](CNC3CCN(C(C)=O)CC3)O2)no1` gave hNpr1 antagonist 6%[70.6 µM], GPT2 inhibitor -5%[88.5 µM], 3T3 cytotox -18%[174 µM], HEK cytotox -16%[172 µM] and FLuc inh inactive.
N#Cc1ccc(C(=O)N2CCCN(c3cc(-c4ccc(Cl)cc4)[nH]n3)CC2)cc1 was read as hNpr1 antagonist inconclusive, GPT2 inhibitor -26%, 3T3 cytotox inconclusive, HEK cytotox 28µM* and FLuc inh inactive.
O=C(Nc1ccc2[nH]ccc2c1)C1=NO[C@@H]2CN(c3ccccn3)C[C@H]12 was read as hNpr1 antagonist -15%[70.6 µM], GPT2 inhibitor -3%[88.5 µM], 3T3 cytotox -28%[138 µM], HEK cytotox inconclusive and FLuc inh inactive.
COc1ccc(-c2nc(C3CC3)nc3c2CCN(Cc2ccc(NC(C)=O)cc2)CC3)cc1 was read as GPT2 inhibitor 4%, 3T3 cytotox -26% and HEK cytotox inconclusive.
For COc1ccccc1C(C)N(C)C(=O)c1csc2nc(-c3ccccc3C)cn12 (centres undefined) the results were hNpr1 antagonist -9%, GPT2 inhibitor inactive, 3T3 cytotox inconclusive, HEK cytotox 35µM* and FLuc inh inconclusive.
`O=C(NCCOc1ccccc1)c1cnc2n1CCN(Cc1ccc3[nH]ccc3c1)CC2` gave hNpr1 antagonist 0%[70.6 µM], GPT2 inhibitor inactive, 3T3 cytotox inconclusive, HEK cytotox inconclusive and FLuc inh inactive.
Cc1ccc([S+](=O)([O-])N2CCCC(C(=O)N3CCC(c4nc5ccncc5[nH]4)CC3)C2)cc1 (centres undefined) was read as GPT2 inhibitor inactive, 3T3 cytotox inconclusive and HEK cytotox inconclusive.
CC(C)NC(=O)c1ccnc(-c2nnc3ccc(Nc4ccccc4)nn23)c1 was read as hNpr1 antagonist 2%[70.6 µM], GPT2 inhibitor 4%[88.5 µM], 3T3 cytotox inconclusive, HEK cytotox inconclusive and FLuc inh inactive.
`Cc1cccc(CN2CCCCCNC(=O)CC2c2ccccc2)c1` (centres undefined) gave hNpr1 antagonist -17%, GPT2 inhibitor -14%, 3T3 cytotox 40µM*, HEK cytotox inconclusive and FLuc inh inactive.
For COC(=O)C1=C(C)N=C2SC=C(CC(=O)NCC3CC3)N2C1c1ccccc1OC (centres undefined) the results were hNpr1 antagonist -17%, GPT2 inhibitor -3%, 3T3 cytotox -9%, HEK cytotox inconclusive and FLuc inh inactive.
Screening O=C(N1CC(Oc2ccc(-c3noc(-c4ccccc4)n3)cc2)C1)C1(c2ccccc2)CC1 returned hNpr1 antagonist 2%, GPT2 inhibitor inactive, 3T3 cytotox inactive, HEK cytotox -15% and FLuc inh inactive.
Screening c1ccc2c(c1)COC1(CCNC1)CN2CC1CCCC1 (centres undefined) returned GPT2 inhibitor inactive, 3T3 cytotox 35µM* and HEK cytotox 50µM*.
`COc1ccc(Nc2cnc3ccc(-c4ccc(F)cc4)nn23)cc1OC` gave hNpr1 antagonist -3%[70.6 µM], GPT2 inhibitor 4%[88.5 µM], 3T3 cytotox inconclusive, HEK cytotox inconclusive and FLuc inh inconclusive.
Screening COc1ccccc1-c1cccc(CN2CCCC(C(=O)NCc3ccc(F)cc3)C2)c1 (centres undefined) returned GPT2 inhibitor inactive, 3T3 cytotox 32µM* and HEK cytotox 32µM*.
`O=C1CC(c2ccccc2)N(C(=O)CNC(=O)c2[nH]nc3c2COc2ccccc2-3)CCCCCN1` (centres undefined) gave hNpr1 antagonist -14%, GPT2 inhibitor inactive, 3T3 cytotox inconclusive, HEK cytotox 32µM* and FLuc inh inactive.
Cc1noc([C@H]2CCN(C(=O)Nc3ccccc3F)C[C@H]2NC(=O)C2CC2)n1 was read as hNpr1 antagonist 5%, GPT2 inhibitor inactive, 3T3 cytotox inactive, HEK cytotox 3% and FLuc inh inactive.
CC(C)CCN1CC(CN[S+](=O)([O-])c2ccccc2)C2(C1)CN(c1ccccc1)C2 (centres undefined) was read as hNpr1 antagonist -17%[70.6 µM], GPT2 inhibitor inconclusive, 3T3 cytotox 45µM*, HEK cytotox inconclusive and FLuc inh inactive.
O=C(CN1C(=O)NC2(CCOCC2)C1=O)Nc1ccc(Cl)cc1 was read as hNpr1 antagonist 18%, GPT2 inhibitor inactive, 3T3 cytotox -16%, HEK cytotox -2% and FLuc inh inactive.
For COc1cccc(C(=O)NCCNC(=O)c2cccc(-c3cc(F)ccc3OC)c2)c1 the results were GPT2 inhibitor 3%, 3T3 cytotox 45µM* and HEK cytotox inconclusive.
`COCCOc1ccc2c(n1)CCN(C(=O)c1ccc(OC)cc1)C2` gave hNpr1 antagonist 2%, GPT2 inhibitor 0%, 3T3 cytotox -10%, HEK cytotox 5% and FLuc inh inactive.
Screening COC1CCC12CCN(C(=O)Nc1ccccc1F)CC2 (centres undefined) returned hNpr1 antagonist -1%, GPT2 inhibitor -11%, 3T3 cytotox -16%, HEK cytotox -4% and FLuc inh inconclusive.
Screening CN(Cc1ccccc1)C(=O)C[C@@H]1CCNC[C@@H]1Cc1cc(CN(C)c2ccccc2)on1 returned hNpr1 antagonist -15%, GPT2 inhibitor inconclusive, 3T3 cytotox 79µM*, HEK cytotox inconclusive and FLuc inh inactive.
For COc1ccc(-c2ccc(C(=O)NC3CC3)cc2)nn1 the results were 3T3 cytotox inconclusive and HEK cytotox 89µM*.
For Cc1ncccc1-c1nc2cc(C(=O)N3CCOCC3)ccc2o1 the results were GPT2 inhibitor 2%[88.5 µM], 3T3 cytotox inconclusive and HEK cytotox -10%[172 µM].
`O=C(c1nccc2ccccc12)N1CC(CO)C2(CCNCC2)C1` (centres undefined) gave hNpr1 antagonist 4%, GPT2 inhibitor -1%, 3T3 cytotox -8%, HEK cytotox -1% and FLuc inh inactive.
`CC(NC(=O)c1ccc(-c2ccc(N3CCCCCC3)nc2)cc1)c1cccnc1` (centres undefined) gave hNpr1 antagonist inconclusive, GPT2 inhibitor -12%, 3T3 cytotox 25µM*, HEK cytotox inconclusive and FLuc inh inconclusive.
